From PubChem BioAssay (NCATS)
Results filed as inconclusive are left out. Where a call stands in place of a potency, no number is given. Active and inactive are the calls of the source. Unless noted, calls come from the whole dose curve; as a rule, active = well fitted curve in either direction with a large enough effect (not every such curve was filed as active); inconclusive = small, poorly fitted or top-dose-only effect, or another doubt; inactive = flat fitted curve, though single readings scatter.

molecular target: Mitogen-activated protein kinase 10 (Mus musculus) (UniProt Q61831); experiment: JNK3 AlphaScreen Assay (AID 530); details: JNK3 lysate, c-Jun phosphorylation; series mostly up to 57.1 µM;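 note: kinase came from lysate of stimulated human HepG2 cells; signal reports phosphorylation of biotinylated GST-cJun 1-79 at Ser73 with 10 µM ATP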
Outline: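 Compound titrations were preincubated 15 minutes at room temperature with substrate, antibody and pre-activated JNK3-containing HepG2 lysate. Reactions were started with 10 uM ATP and stopped with EDTA-containing bead buffer for AlphaScreen detection.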

| Structure (SMILES) | outcome |
| --- | --- |
| CCN1CCCC1Cn1c(-c2ccccc2)nc2c(NC3CCCCC3)nc(C)nc21 (stereo not given) | inactive |
| CCCn1c(C)nc2c(N3CCCN(Cc4ccccc4)CC3)nc(C)nc21 | inactive |
| Cc1nc(NCc2ccccc2)c2nc(-c3ccccc3)n(C3CCN(Cc4ccccc4)C3)c2n1 (stereo not given) | inactive |
| CCCn1c(-c2ccc(F)cc2)nc2c(NCCN3CCSCC3)nc(C)nc21 | inactive |
| CCCn1c(C)nc2c(N(CCN(CC)CC)CCN(CC)CC)nc(C)nc21 | inactive |
| CCCn1c(-c2ccc(F)cc2)nc2c(NC3CCN(Cc4ccccc4)C3)nc(C)nc21 (stereo not given) | inactive |
| CCN(CC)CCCC(C)n1c(-c2ccccc2)nc2c(N(CCOC)CCOC)nc(C)nc21 (stereo not given) | inactive |
| CCCn1c(C)nc2c(NCCCN(CCO)CCO)nc(C)nc21 | inactive |
| COCCN(CCOC)c1nc(C)nc2c1nc(-c1ccccc1)n2CCCN1CCCCC1C (stereo not given) | inactive |
| CCN1CCCC1Cn1c(-c2ccccc2)nc2c(NCCOC)nc(C)nc21 (stereo not given) | inactive |
| CCCn1c(-c2ccc(F)cc2)nc2c(NCCN3CCOCC3)nc(C)nc21 | inactive |
| Cc1nc(NC2CCCCC2)c2nc(-c3ccccc3)n(CCN3CCCCC3)c2n1 | inactive |
| CCCn1c(C)nc2c(NC(C)CN(C)C)nc(C)nc21 (stereo not given) | inactive |
| COCCN(CCOC)c1nc(C)nc2c1nc(-c1ccccc1)n2CCN1CCOCC1 | inactive |
| Cc1nc(NCc2ccccc2)c2nc(-c3ccccc3)n(C(C)CN(C)C)c2n1 (stereo not given) | inactive |
| CCN(CC)CCn1c(-c2ccccc2)nc2c(NCc3ccccc3)nc(C)nc21 | inactive |
| CCCn1c(-c2ccc(F)cc2)nc2c(N3CCCN(Cc4ccccc4)CC3)nc(C)nc21 | inactive |
| CCCn1c(C)nc2c(NCCCN(CC)CC)nc(C)nc21 | inactive |
| Cc1nc(NCc2ccccc2)c2nc(-c3ccccc3)n(CCN3CCCC3)c2n1 | inactive |
| CCCn1c(-c2ccc(F)cc2)nc2c(NCC(C)(C)CN(C)C)nc(C)nc21 | inactive |

| Structure (SMILES) | outcome |
| --- | --- |
| CCN(CC)CCCCn1c(-c2ccccc2)nc2c(N(CCOC)CCOC)nc(C)nc21 | inactive |
| CCCCNc1nc(C)nc2c1nc(-c1ccccc1)n2CC(C)(C)CN(C)C | inactive |
| COCCNc1nc(C)nc2c1nc(-c1ccccc1)n2CCN1CCCCC1 | inactive |
| Cc1nc(NCc2ccccc2)c2nc(-c3ccccc3)n(CCCN(C)C)c2n1 | inactive |
| Cc1nc(NCc2ccccc2)c2nc(-c3ccccc3)n(CCCN3CCOCC3)c2n1 | inactive |
| CCCCNc1nc(C)nc2c1nc(-c1ccccc1)n2CC1CCCN1CC (stereo not given) | inactive |
| CCCCNc1nc(C)nc2c1nc(-c1ccccc1)n2CCCN1CCCCC1C (stereo not given) | inactive |
| Cc1nc(N2CCOCC2)c2nc(-c3ccccc3)n(CCCN3CCOCC3)c2n1 | inactive |
| CCCn1c(C)nc2c(NCCCCN3CCCC3)nc(C)nc21 | inactive |
| CCCCNc1nc(C)nc2c1nc(-c1ccccc1)n2CCN1CCCC1 | inactive |
| CCCn1c(-c2ccc(F)cc2)nc2c(NCCCN3CCOCC3)nc(C)nc21 | inactive |
| CCN1CCCC1Cn1c(-c2ccccc2)nc2c(NCc3ccccc3)nc(C)nc21 (stereo not given) | inactive |
| CCN1CCCC1Cn1c(-c2ccccc2)nc2c(N(CCOC)CCOC)nc(C)nc21 (stereo not given) | inactive |
| Cc1nc(NCc2ccccc2)c2nc(-c3ccccc3)n(CCCN3CCCCC3C)c2n1 (stereo not given) | inactive |
| CCCn1c(-c2ccc(F)cc2)nc2c(N3CCN(CCC(=O)OCC)CC3)nc(C)nc21 | inactive |
| Cc1nc(N2CCOCC2)c2nc(-c3ccccc3)n(CCN3CCCCC3)c2n1 | inactive |
| CCCn1c(-c2ccc(F)cc2)nc2c(NCCN3CCCC3)nc(C)nc21 | inactive |
| Cc1nc(NC2CCCCC2)c2nc(-c3ccccc3)n(CCCN3CCCCC3C)c2n1 (stereo not given) | inactive |
| CCCn1c(-c2ccc(F)cc2)nc2c(N3CCN(CCn4ccnc4)CC3)nc(C)nc21 | inactive |
| Cc1nc(N2CCOCC2)c2nc(-c3ccccc3)n(CCN(C)C)c2n1 | inactive |

molecular target: Cytochrome P450 3A4 (Homo sapiens) (UniProt P08684); experiment: qHTS Assay for Inhibitors and Substrates of Cytochrome P450 3A4 (AID 884; active = well fitted inhibition curve with a large enough effect; note: nearly all actives have a fitted effect of over 50% in size; note: potency is the fitted concentration of half-maximal effect); details: recombinant CYP3A4, Luciferin-PPXE luminescence; series mostly up to 57.1 µM
Sequence (P08684 whole entry, looked up): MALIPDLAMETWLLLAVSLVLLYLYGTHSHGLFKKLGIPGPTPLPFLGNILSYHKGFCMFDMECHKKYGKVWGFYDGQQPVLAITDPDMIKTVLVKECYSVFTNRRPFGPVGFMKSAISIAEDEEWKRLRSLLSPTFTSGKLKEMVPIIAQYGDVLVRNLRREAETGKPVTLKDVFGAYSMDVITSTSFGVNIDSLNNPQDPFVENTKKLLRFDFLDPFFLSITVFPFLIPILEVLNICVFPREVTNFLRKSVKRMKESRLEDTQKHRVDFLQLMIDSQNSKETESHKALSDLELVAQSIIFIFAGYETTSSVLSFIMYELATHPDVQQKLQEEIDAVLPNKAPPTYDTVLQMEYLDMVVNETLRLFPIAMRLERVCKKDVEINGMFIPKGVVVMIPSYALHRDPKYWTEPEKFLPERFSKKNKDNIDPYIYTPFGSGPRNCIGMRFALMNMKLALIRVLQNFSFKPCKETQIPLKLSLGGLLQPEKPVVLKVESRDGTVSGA
Outline: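 20 nM human CYP3A4 with 25 uM Luciferin-PPXE (at KM) in 200 mM KPO4, preincubated 10 min with compound; NADPH regeneration started a 60 min RT reaction. Luciferin detected by luminescence, normalized to 57 uM ketoconazole as full inhibition.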

| Structure (SMILES) | Potency |
| --- | --- |
| CCN1CCCC1Cn1c(-c2ccccc2)nc2c(NC3CCCCC3)nc(C)nc21 (stereo not given) | 12.6 µM (active) |
| CCCn1c(C)nc2c(N3CCCN(Cc4ccccc4)CC3)nc(C)nc21 | 7.94 µM (active) |
| Cc1nc(NCc2ccccc2)c2nc(-c3ccccc3)n(C3CCN(Cc4ccccc4)C3)c2n1 (stereo not given) | 3.98 µM (active) |
| CCCn1c(-c2ccc(F)cc2)nc2c(NCCN3CCSCC3)nc(C)nc21 | 20 µM (active) |
| CCCn1c(C)nc2c(N(CCN(CC)CC)CCN(CC)CC)nc(C)nc21 | inactive |
| CCCn1c(-c2ccc(F)cc2)nc2c(NC3CCN(Cc4ccccc4)C3)nc(C)nc21 (stereo not given) | 15.8 µM (active) |
| CCN(CC)CCCC(C)n1c(-c2ccccc2)nc2c(N(CCOC)CCOC)nc(C)nc21 (stereo not given) | 10 µM (active) |
| CCCn1c(C)nc2c(NCCCN(CCO)CCO)nc(C)nc21 | inactive |
| COCCN(CCOC)c1nc(C)nc2c1nc(-c1ccccc1)n2CCCN1CCCCC1C (stereo not given) | 12.6 µM (active) |
| CCN1CCCC1Cn1c(-c2ccccc2)nc2c(NCCOC)nc(C)nc21 (stereo not given) | 20 µM (active) |
| CCCn1c(-c2ccc(F)cc2)nc2c(NCCN3CCOCC3)nc(C)nc21 | 7.94 µM (active) |
| Cc1nc(NC2CCCCC2)c2nc(-c3ccccc3)n(CCN3CCCCC3)c2n1 | 7.94 µM (active) |
| CCCn1c(C)nc2c(NC(C)CN(C)C)nc(C)nc21 (stereo not given) | inactive |
| COCCN(CCOC)c1nc(C)nc2c1nc(-c1ccccc1)n2CCN1CCOCC1 | 1 µM (active) |
| Cc1nc(NCc2ccccc2)c2nc(-c3ccccc3)n(C(C)CN(C)C)c2n1 (stereo not given) | 10 µM (active) |
| CCN(CC)CCn1c(-c2ccccc2)nc2c(NCc3ccccc3)nc(C)nc21 | 12.6 µM (active) |
| CCCn1c(-c2ccc(F)cc2)nc2c(N3CCCN(Cc4ccccc4)CC3)nc(C)nc21 | 3.16 µM (active) |
| CCCn1c(C)nc2c(NCCCN(CC)CC)nc(C)nc21 | inactive |
| Cc1nc(NCc2ccccc2)c2nc(-c3ccccc3)n(CCN3CCCC3)c2n1 | 10 µM (active) |
| CCCn1c(-c2ccc(F)cc2)nc2c(NCC(C)(C)CN(C)C)nc(C)nc21 | 15.8 µM (active) |

| Structure (SMILES) | Potency |
| --- | --- |
| CCN(CC)CCCCn1c(-c2ccccc2)nc2c(N(CCOC)CCOC)nc(C)nc21 | 12.6 µM (active) |
| CCCCNc1nc(C)nc2c1nc(-c1ccccc1)n2CC(C)(C)CN(C)C | 10 µM (active) |
| COCCNc1nc(C)nc2c1nc(-c1ccccc1)n2CCN1CCCCC1 | 10 µM (active) |
| Cc1nc(NCc2ccccc2)c2nc(-c3ccccc3)n(CCCN(C)C)c2n1 | 12.6 µM (active) |
| Cc1nc(NCc2ccccc2)c2nc(-c3ccccc3)n(CCCN3CCOCC3)c2n1 | 3.98 µM (active) |
| CCCCNc1nc(C)nc2c1nc(-c1ccccc1)n2CC1CCCN1CC (stereo not given) | 3.98 µM (active) |
| CCCCNc1nc(C)nc2c1nc(-c1ccccc1)n2CCCN1CCCCC1C (stereo not given) | 6.31 µM (active) |
| Cc1nc(N2CCOCC2)c2nc(-c3ccccc3)n(CCCN3CCOCC3)c2n1 | 15.8 µM (active) |
| CCCn1c(C)nc2c(NCCCCN3CCCC3)nc(C)nc21 | inactive |
| CCCCNc1nc(C)nc2c1nc(-c1ccccc1)n2CCN1CCCC1 | 12.6 µM (active) |
| CCCn1c(-c2ccc(F)cc2)nc2c(NCCCN3CCOCC3)nc(C)nc21 | 5.01 µM (active) |
| CCN1CCCC1Cn1c(-c2ccccc2)nc2c(NCc3ccccc3)nc(C)nc21 (stereo not given) | 5.01 µM (active) |
| CCN1CCCC1Cn1c(-c2ccccc2)nc2c(N(CCOC)CCOC)nc(C)nc21 (stereo not given) | 15.8 µM (active) |
| Cc1nc(NCc2ccccc2)c2nc(-c3ccccc3)n(CCCN3CCCCC3C)c2n1 (stereo not given) | 5.01 µM (active) |
| CCCn1c(-c2ccc(F)cc2)nc2c(N3CCN(CCC(=O)OCC)CC3)nc(C)nc21 | 12.6 µM (active) |
| Cc1nc(N2CCOCC2)c2nc(-c3ccccc3)n(CCN3CCCCC3)c2n1 | 2.51 µM (active) |
| CCCn1c(-c2ccc(F)cc2)nc2c(NCCN3CCCC3)nc(C)nc21 | inactive |
| Cc1nc(NC2CCCCC2)c2nc(-c3ccccc3)n(CCCN3CCCCC3C)c2n1 (stereo not given) | 10 µM (active) |
| CCCn1c(-c2ccc(F)cc2)nc2c(N3CCN(CCn4ccnc4)CC3)nc(C)nc21 | 0.631 µM (active) |
| Cc1nc(N2CCOCC2)c2nc(-c3ccccc3)n(CCN(C)C)c2n1 | inactive |
